About 18,000 (9%) of roughly 200,000 compounds were called active. The full list was thinned out, with actives kept by preference. A number with no mark means an inactive call. No stated cut-off is given here; in the data, active means inhibition above about 50%; inactive means the rest.

The nature of the experiment: antileishmanial activity against promastigotes – primary screen (AID 1063).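 Further: promastigotes grown with compound for 44 hours at 28 °C.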 The conditions noted are these: Leishmania major promastigotes, resazurin fluorescence viability; at 10 µM; hits give high values.
As for `CN(C)/N=C/c1cn(-c2ccccc2)nc1-c1cccnc1`, the inhibition was 13.5%.

With `CC1=NN(C(=O)c2ccc(Br)cc2)C(O)(c2ccccc2)C1` (stereo unspecified), the inhibition is -9.77%.

Consider `O=C(/C=C/c1ccc(Cl)cc1Cl)NCc1ccco1`, for which the inhibition is -1.38%.

With `CCCn1c(N)c(C(=O)CSc2nc3ccccc3c(=O)n2-c2ccc(OC)cc2)c(=O)[nH]c1=O`, the inhibition was -3.93%.

Turning to `O=C(O)C1C2CC2CN1C(=O)c1ccc(Cl)cc1Cl` (stereo unspecified), the inhibition was -2.09%.

Turning to `S=c1nc(C23CC4CC(CC(C4)C2)C3)nc2sccn12`, the inhibition was -2.7%.

Take `O=C(c1ccccc1-c1ccccc1)N1CCOCC1`: the inhibition is 1.25%.

For the compound `Cc1c(C(=O)CN2CCOCC2)[nH]c2ccccc12`, the inhibition is -3.24%.

For `Cc1cc(C)nc(Nc2cc([N+](=O)[O-])ccc2C)n1`, the inhibition was 2.27%.

Regarding `N/C(=N\OC(=O)CC1CCCCC1)c1ccccc1`, the inhibition is 57.8% (active).

`O=C(Nc1ccc(C(=O)O)cc1)/C(=C/c1ccc([N+](=O)[O-])cc1)NC(=O)c1ccccc1`: the inhibition was -2.56%.

For `C[C@@H]1C[C@@H]2O[C@H]2/C=C\C=C\C(=O)Cc2c(Cl)c(O)cc(O)c2C(=O)O1`, the inhibition was 100% (active).

Consider `Cc1ccc(C)n1C(Cc1ccccc1)C(=O)O` (stereo unspecified), for which the inhibition was -7.64%.

For `O=S(=O)(/N=C(/Nc1ccccc1)c1ccccc1)c1cccs1`, the inhibition is 1.04%.

Consider `CCOC(=O)Cc1ncccc1C(=O)Nc1ccc(OC)cc1`, for which the inhibition was -2.87%.

For `NS(=O)(=O)c1ccc(CNC(=O)c2ccc(Cl)cc2[N+](=O)[O-])cc1`, the inhibition was 52.1% (active).

Consider `CCOc1ccc(-c2n[nH]c(C)c2-c2ccccn2)c(O)c1`, for which the inhibition was 5.25%.

As to `COc1cc(NC(=O)CN(C)S(=O)(=O)c2ccc3nc(C)sc3c2)cc(OC)c1`, the inhibition is 13%.

With `CCOc1ccc(-n2cnnn2)cc1S(=O)(=O)N1CCC(C)CC1C` (stereo unspecified), the inhibition is -5.29%.

As for `O=C(c1ccc(S(=O)(=O)c2ccccc2)cc1)N1CCCCCC1`, the inhibition was 55.1% (active).

Consider `CC(NC(=O)Nc1ccc2c(c1)OCO2)c1ccncc1` (stereo unspecified), for which the inhibition was -3.06%.

On to `CCOc1cccc(SCc2noc(C(=O)NC(C)C)c2C(=O)O)c1`, for which the inhibition is -11.1%.

For the compound `O=C(O)Cc1sc(-c2ccccc2)nc1-c1cccs1`, the inhibition was -7.68%.

As to `c1ccc(-n2nnnc2-c2cccnc2)cc1`, the inhibition is -7.89%.

`Cc1ccc(NC(=O)CSCC(=O)NC2CCCCC2)cc1`: the inhibition was 14.3%.

On to `CC(C)C(=O)Nc1ccc(C(=O)NNC(=O)c2cccs2)cc1`, for which the inhibition was 66.2% (active).

In the case of `COC(=O)/C(=C1\Oc2ccc(C(C)(C)C)cc2S1)C(F)(F)F`, the inhibition is -4.31%.

On to `CCOc1ccc2nc(Nc3nc4ccc(NC(C)=O)cc4s3)sc2c1`, for which the inhibition is 72.1% (active).

For `O=C(Nc1ccc(NC(=O)c2ccco2)c(Cl)c1)c1cccc([N+](=O)[O-])c1`, the inhibition was -5.27%.

Turning to `CN(CC(=O)NCCc1ccccc1)S(=O)(=O)c1cnc[nH]1`, the inhibition is 57.7% (active).

Regarding `OC(CN=c1sc2ccccc2n1CC(O)COc1ccccc1)COc1ccccc1` (stereo unspecified), the inhibition is 63.1% (active).

For `Cc1cc(=O)n2[nH]c(-c3sccc3-n3c(C)ccc3C)cc2n1`, the inhibition is -1.8%.

For `Fc1ccccc1Cc1ccc(Cl)nn1`, the inhibition was -4.31%.

As for `Cn1cnnc1SCC(=O)Nc1ccc(N2CCOCC2)cc1`, the inhibition was -5.65%.

For the compound `CCOC(=O)c1ccc(NC(=O)C2CC(=O)Nc3nc4ccccc4n32)cc1` (stereo unspecified), the inhibition is -4.72%.

As to `O=C(CCN1CCN(C/C=C/c2ccccc2)CC1)Nc1cccc(F)c1`, the inhibition is 90.8% (active).

For the compound `Nc1ccc(C(=O)NCc2ccccc2)cc1`, the inhibition was -6.94%.

`Cc1cc(C)c2cc(CN(Cc3cccs3)Cc3nnnn3CC3CCCO3)c(=O)[nH]c2c1` (stereo unspecified): the inhibition was 48.9%.

Regarding `O=C(CC1SCCNC1=O)Nc1ccc(Cl)cc1` (stereo unspecified), the inhibition was -5.68%.

`COc1ccc(-n2cnnc2SCC(=O)Nc2cccc([N+](=O)[O-])c2)cc1`: the inhibition was -9.51%.

On to `O=C(CCCn1c(=O)c2sccc2n(CC(=O)NCC2CCCO2)c1=O)NCc1ccco1` (stereo unspecified), for which the inhibition was -8.29%.

With `CC/C(Cc1ccccc1)=N/NC(=O)CCn1nnc2ccccc21`, the inhibition is -2.64%.

As for `N#CCSc1nc2ccccc2c(=O)n1-c1ccccc1`, the inhibition is 4.35%.

For `Cc1ccc(CN2CCN(Cc3cccc(C)n3)CC2CCO)cc1` (stereo unspecified), the inhibition is -2.02%.

For `CC(C)(CNC(=O)c1ccc(Cl)c(S(=O)(=O)N2CCc3ccccc3C2)c1)N1CCOCC1`, the inhibition is 50.3% (active).

Turning to `Cc1cccc(C(=O)NCCCN2CCCC2=O)c1`, the inhibition is -4.51%.

For the compound `O=C(COC(=O)c1cc2c(s1)CCCC2)NCc1ccccc1Cl`, the inhibition was -8.28%.

As for `C=CCC(C(=O)c1ccccc1)[N+](C)(C)CC=C` (stereo unspecified), the inhibition is -3.06%.

As for `COCCN(C(=O)c1ccccc1F)c1c(N)n(Cc2ccccc2)c(=O)[nH]c1=O`, the inhibition is -1.31%.

On to `CC(CO)NCC12CC3CC(CC(C3)C1)C2` (stereo unspecified), for which the inhibition was 7.47%.

With `COc1ccc(-c2nn3c(-c4ccccc4)nnc3s2)cc1OC`, the inhibition is 3.79%.

As for `CCCN(CCC)c1ccc(C(O)c2nnc(-c3ccccc3)o2)cc1` (stereo unspecified), the inhibition is 13.2%.

In the case of `CCOC(=O)c1ccccc1NC(=O)CSc1nc2ccccc2c(=O)[nH]1`, the inhibition is 6.6%.

For `COc1cccc(/C=N/NC(=O)c2cccc([N+](=O)[O-])c2)c1OS(=O)(=O)c1ccc(C)cc1`, the inhibition is 55.1% (active).

As to `CCC(=O)c1ccc(OCC(O)Cn2nc(C)c(C(C)=O)c2C)cc1` (stereo unspecified), the inhibition is -1.66%.

Take `Cc1ccc2nc(C)cc(N/N=C/c3ccc(F)cc3)c2c1`: the inhibition is 7.72%.

Turning to `COCCNC(=O)/C(C#N)=C/c1nc(N(C)C)n(-c2ccc(F)cc2)c1Cl`, the inhibition was 10.3%.

On to `N#C/C(=C(\O)C(F)(F)F)c1nnc2n1CCCCC2`, for which the inhibition was -2.09%.

Consider `COCCn1c(C)cc(C(=O)CSc2ncnc3sc4c(c23)CCC4)c1C`, for which the inhibition was -5.34%.

For `CC(C)(c1ccccc1)c1ccc(OCCN)cc1`, the inhibition is 51.4% (active).

For `O=C(Nc1ccc(F)c([N+](=O)[O-])c1)C1CC(=O)N(Cc2ccccc2)C1` (stereo unspecified), the inhibition was 8.12%.

The values above are taken from PubChem BioAssay AID1063 (University of Pittsburgh Molecular Library Screening Center, 2008).
